PubChem BioAssay AID1159580 (chemical genetic matrix, 2015)
Values joined by “and” are separate entries in the source; they are usually repeats but may differ in a detail not shown here. Equal entries are not always repeated. The campaign covered roughly 5,500 compounds. About 2,000 (36%) were called active. About 18% were inconclusive and are not listed. Rule as the data show it: active = normalized growth mostly below about 0.91 (no sharp cut-off); inconclusive = no clear call, values can overlap the other calls; inactive = mostly above about 0.92. The list shows a part of the results.

Assay: chemical genetic growth profiling, strain panel (AID 1159580);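 also: tested at 20 µM; growth read once vehicle control cultures reached saturation at 30 °C; 1 = growth at the plate median or of vehicle wells; lower values mean less growth of the strain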
Conditions: S. cerevisiae deletion strains, growth OD

Measured: normalized growth

Nc1ccc(C(=O)O)cc1
inactive: locus YAL021C, strain ccr4, active compounds read low 0.984 | locus YAL026C, strain drs2, active compounds read low 1.01 | locus YAL030W, strain snc1, active compounds read low 1.01 | locus YBL061C, strain skt5, active compounds read low 1.02 | locus YBR009C, strain hhf1, active compounds read low 0.993 | locus YBR021W, strain FUR4, active compounds read low 1.01 | locus YBR023C, strain chs3, active compounds read low 1.03 | locus YBR171W, strain sec66, active compounds read low 1.02 | locus YBR229C, strain ROT2, active compounds read low 0.996 | locus YBR231C, strain swc5, active compounds read low 1.04 | locus YBR279W, strain paf1, active compounds read low 1.02 | locus YCL011C, strain gbp2, active compounds read low 1.01 | locus YCL016C, strain dcc1, active compounds read low 1.03 | locus YCL029C, strain bik1, active compounds read low 1.01 | locus YCL061C, strain MRC1, active compounds read low 1.02 | locus YCL069W, strain vba3, active compounds read low 1.01 | locus YCR088W, strain abp1, active compounds read low 1.01 | locus YDL005C, strain med2, active compounds read low 1.02 | locus YDL035C, strain GPR1, active compounds read low 1.01 | locus YDL040C, strain nat1, active compounds read low 1.02 | locus YDL074C, strain BRE1, active compounds read low 1.03 | locus YDL101C, strain DUN1, active compounds read low 1.02 | locus YDL134C, strain PPH21, active compounds read low 1.01 | locus YDL185W, strain tfp1, active compounds read low 1.03 | locus YDL192W, strain arf1, active compounds read low 1.01 | locus YDR001C, strain nth1, active compounds read low 1 | locus YDR069C, strain doa4, active compounds read low 1.04 | locus YDR101C, strain arx1, active compounds read low 0.996 | locus YDR137W, strain rgp1, active compounds read low 1.01 | locus YDR159W, strain sac3, active compounds read low 1 | locus YDR162C, strain NBP2, active compounds read low 1.02 | locus YDR195W, strain ref2 1.04 | locus YDR297W, strain sur2, active compounds read low 1.02 | locus YDR318W, strain mcm21, active compounds read low 1.01 | locus YDR334W, strain swr1, active compounds read low 1.01 | locus YDR335W, strain msn5, active compounds read low 1.02 | locus YDR388W, active compounds read low 1.01 | locus YDR392W, strain spt3, active compounds read low 0.972 | locus YDR502C, strain sam2, active compounds read low 1.01 | locus YEL003W, strain gim4, active compounds read low 1.02 | locus YEL037C, strain rad23, active compounds read low 1.01 | locus YEL061C, strain CIN8 (second series), active compounds read low 1.02 | locus YEL061C, strain CIN8, active compounds read low 1 | locus YER015W, strain faa2, active compounds read low 1.04 | locus YER016W, strain bim1, active compounds read low 0.987 | locus YER110C, active compounds read low 1.02 | locus YER111C, strain swi4, active compounds read low 1.03 | locus YER155C, strain BEM2 (second series), active compounds read low 1.04 | locus YER155C, strain BEM2, active compounds read low 0.994 | locus YER167W, strain BCK2, active compounds read low 1.01 | locus YFR010W, strain ubp6, active compounds read low 1.02 | locus YGL078C, strain dbp3, active compounds read low 1 | locus YGL086W, strain mad1, active compounds read low 1 | locus YGL167C, strain pmr1, active compounds read low 1.02 | locus YGL173C, strain kem1, active compounds read low 1.03 | locus YGL227W, strain vid30, active compounds read low 1 | locus YGL240W, strain doc1, active compounds read low 1.03 | locus YGL248W, strain PDE1, active compounds read low 1 | locus YGL253W, strain hxk2, active compounds read low 1.01 | locus YGR078C, strain PAC10, active compounds read low 1 | locus YGR135W, strain pre9, active compounds read low 1.02 | locus YGR252W, strain gcn5, active compounds read low 1.04 | locus YHR027C, strain rpn1, active compounds read low 1.02 | locus YHR030C, strain SLT2, active compounds read low 0.999 and 1.11 | locus YHR079C, strain IRE1 (second series), active compounds read low 1.01 | locus YHR079C, strain IRE1, active compounds read low 1.01 | locus YHR094C, strain hxt1, active compounds read low 1.01 | locus YHR129C, strain ARP1, active compounds read low 1 | locus YHR142W, strain chs7, active compounds read low 0.988 | locus YHR200W, strain rpn10, active compounds read low 1.02 | locus YIL066C, strain RNR3, active compounds read low 1.01 | locus YIL073C, strain SPO22, active compounds read low 1.03 | locus YIL125W, strain kgd1, active compounds read low 1.01 | locus YIR030C, strain dcg1, active compounds read low 1.02 | locus YJL092W, strain hpr5, active compounds read low 1.02 | locus YJL095W, strain BCK1 (second series), active compounds read low 1 | locus YJL095W, strain BCK1, active compounds read low 1.04 and 1.01 | locus YJL115W, strain asf1, active compounds read low 1.02 | locus YJL129C, strain trk1, active compounds read low 1.02 | locus YJL134W, strain LCB3, active compounds read low 1 | locus YJL154C, strain vps35, active compounds read low 1.03 | locus YJL164C, strain tpk1, active compounds read low 1 | locus YJL166W, strain qcr8, active compounds read low 1.06 | locus YJL168C, strain set2, active compounds read low 1.01 | locus YJL187C, strain SWE1 (second series), active compounds read low 1.03 | locus YJL187C, strain SWE1, active compounds read low 1.02 | locus YJR043C, strain POL32, active compounds read low 0.996
